# Experimental data from ChEMBL document CHEMBL1961873, “Compounds: GSK PKIS; Assays: Nanosyn kinase panel” (2012).
# Where “and” joins values, the source holds several entries; their conditions need not be identical. Equal values may be shown once.
# Target: Serine/threonine-protein kinase PAK 3 (Homo sapiens) (UniProt O75914)
# Details: at 1 µM
# 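Note: reported percentage is a mean inhibition value.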
# Serine/threonine-protein kinase PAK 3 (Homo sapiens), sequence (O75914 whole entry, looked up): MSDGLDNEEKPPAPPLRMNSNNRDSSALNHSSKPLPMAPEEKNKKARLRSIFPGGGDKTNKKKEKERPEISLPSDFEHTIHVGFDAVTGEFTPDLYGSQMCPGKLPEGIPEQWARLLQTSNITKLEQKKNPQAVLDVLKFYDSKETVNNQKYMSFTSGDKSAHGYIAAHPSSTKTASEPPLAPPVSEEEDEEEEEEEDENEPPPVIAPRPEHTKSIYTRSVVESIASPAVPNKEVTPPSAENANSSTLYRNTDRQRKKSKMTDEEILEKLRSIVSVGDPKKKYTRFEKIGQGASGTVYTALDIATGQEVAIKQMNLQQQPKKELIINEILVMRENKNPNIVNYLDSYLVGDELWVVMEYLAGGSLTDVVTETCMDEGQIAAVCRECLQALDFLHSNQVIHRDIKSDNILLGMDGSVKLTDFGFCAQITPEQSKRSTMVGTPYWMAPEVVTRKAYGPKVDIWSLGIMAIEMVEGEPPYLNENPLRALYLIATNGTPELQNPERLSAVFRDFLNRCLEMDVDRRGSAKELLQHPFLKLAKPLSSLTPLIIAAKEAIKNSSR
row,SMILES,inhibition
1,NS(=O)(=O)c1ccc(N/N=C2\C(=O)Nc3ccc(C(=O)NCc4ccncc4)cc32)cc1,4.65%
2,CCCNc1cccc(-n2ncc3c(N/N=C/c4ccncc4)ncnc32)c1,1.61%
3,c1cnn2ncc(-c3ccnc(NCCCN4CCOCC4)n3)c2c1,3.78%
4,O=C(Nc1n[nH]c2nnc(-c3cccnc3)cc12)C1CC1,0.64%
5,COC(=O)Nc1nc2cc(Oc3ccc(NC(=O)Nc4ccccc4)cc3)ccc2[nH]1,4.15%
6,Fc1ccc(Nc2nccc(-c3c(-c4ccc(C(F)(F)F)cc4)nn4ncccc34)n2)cc1F,3.25%
7,CCS(=O)(=O)c1ccc(OC)c(Nc2ncc(-c3cccc(F)c3)o2)c1,9.2%
8,CN1CCC(C(=O)Nc2n[nH]c3nc(-c4ccc(O)cc4)c(Br)cc23)CC1,5.02% and 1.71%
9,CC1=C(C(=O)Nc2ccc3[nH]nc(C)c3c2)C(c2ccc(C(F)(F)F)cc2)CC(=O)N1 (stereo unspecified),2.95%
10,COc1cccc(-n2ncc3c(N/N=C/c4ccc(C(=O)NCCN(C)C)cc4)ncnc32)c1,3.69%
11,N#Cc1ccc2c(-c3ccnc(NC4CC4)n3)c(-c3ccc(F)cc3)nn2c1,2.53%
12,COc1ccc(Nc2ncc(-c3ccccc3)o2)cc1OC,0.75%
13,Nc1nccc(-c2c(-c3ccc(F)cc3)ncn2C2CCNCC2)n1,-3.86% and -0.28%
14,Cc1cc(O)cc(C)c1/C=C/c1cncc(C(N)=O)c1,2.79%
15,N#Cc1cccc(Nc2ncc(-c3ccccc3)o2)c1,2.5%
16,CC1=C(C(=O)Nc2ccc3[nH]ncc3c2)C(c2ccc(F)cc2)N=C(c2ccc(C(F)(F)F)nc2)N1 (stereo unspecified),0.67%

row,SMILES,inhibition
1,COc1cc2c(cc1Nc1nc(Nc3cccc(F)c3C(N)=O)c3cc[nH]c3n1)N(C(=O)CN1CCN(C(C)C)CC1)CC2,5.46%
2,COc1cc(N2CCN(C(C)C)CC2)ccc1Nc1nc(Nc2cccc(F)c2C(=O)O)c2cc[nH]c2n1,4.9%
3,Cn1c(-c2nonc2N)nc2cnccc21,2.69%
4,Fc1cccc(COc2ccc(Nc3ncncc3C#Cc3ccccc3)cc2Cl)c1,5.44%
5,CN(c1ccc(NC(=O)NCCN2CCOCC2)cc1)c1ccnc(Nc2ccc(CS(C)(=O)=O)cc2)n1,3.94%
6,COc1cc(Nc2ncc(-c3ccccc3)o2)cc(OC)c1,3.26%
7,COC(=O)Nc1nc2ccc(Oc3ccc(NC(=O)Nc4cc(C(F)(F)F)ccc4F)cc3)cc2s1,0.28%
8,c1ccc(-c2n[nH]cc2-c2ccnc(-c3ccc(OCCn4ccnc4)cc3)c2)nc1,-2.41%
9,OCCCNc1nccc(-c2c(-c3ccc(F)cc3)nn3cc(C(F)(F)F)ccc23)n1,3.68%
10,O=C(O[C@H]1CN[C@H](C#Cc2cc3ncnc(Nc4ccc5c(ccn5Cc5cc(F)ccc5F)c4)c3s2)C1)N1CCOCC1,5.53%
11,NC(=O)c1ccc2c(-c3ccnc(NCCCO)n3)c(-c3ccc(F)cc3)nn2c1,4.88%
12,FC(F)(F)CNc1nccc(-c2cnn3ncccc23)n1,3.14%
13,CS(=O)(=O)Nc1ccc(-c2cc(-c3ccccc3)cc(C(N)=O)c2N)cc1,3.38%
14,CS(=O)(=O)CCNCc1ccc(-c2ccc3ncnc(Nc4ccc(OCc5cccc(C(F)(F)F)c5)cc4)c3c2)o1,9.88%
15,COc1cccc(Nc2nccc(-c3cnn4ncccc34)n2)c1,1.63%
